# GDH-TPI counter-1 = GDH-TPI coupled enzyme inhibition counter-screen | hit rate 1.2% among 360,000 | inhibition, % at 4.8 µM | AID 588335 | GDH-TPI coupled enzyme counterscreen, NADH absorbance;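 also: 0% = DMSO wells and 100% = wells lacking the enzyme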
# VHR inh abs = inhibitors of human VHR1 phosphatase (DUSP3). P51452. recombinant VHR phosphatase, pNPP absorbance. inhibition, % at 13.3 µM. hit rate 0.52% among 290,000; in the data active = inhibition above about 50%
# Target sequence (P51452 whole entry, looked up): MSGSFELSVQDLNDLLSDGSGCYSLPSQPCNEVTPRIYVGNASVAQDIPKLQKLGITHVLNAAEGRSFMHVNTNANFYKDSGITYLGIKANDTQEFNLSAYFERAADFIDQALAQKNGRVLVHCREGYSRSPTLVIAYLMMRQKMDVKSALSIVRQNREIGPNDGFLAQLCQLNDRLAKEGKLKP
# RecA splice inh = Mtb RecA intein splicing inhibition. P9WHJ3. cell-free RecA intein splicing, fluorescence. inhibition, % (no concentration beside the values). hit rate 0.75% among 290,000. AID 2221; in the data active = inhibition above about 30%;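 also: 0% = vehicle wells and 100% = reference inhibitor control wells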
# FBA Mtb inh = inhibits M. tuberculosis FBA enzyme. P9WQA3. purified M. tuberculosis FBA, fluorescence read-out. inhibition, % at 1 µM. hit rate 2.3% among 360,000. AID 588726; in the data active = inhibition above about 27%;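 also: 0% = vehicle and 100% = reference inhibitor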
# Target sequence (P9WQA3 whole entry, looked up): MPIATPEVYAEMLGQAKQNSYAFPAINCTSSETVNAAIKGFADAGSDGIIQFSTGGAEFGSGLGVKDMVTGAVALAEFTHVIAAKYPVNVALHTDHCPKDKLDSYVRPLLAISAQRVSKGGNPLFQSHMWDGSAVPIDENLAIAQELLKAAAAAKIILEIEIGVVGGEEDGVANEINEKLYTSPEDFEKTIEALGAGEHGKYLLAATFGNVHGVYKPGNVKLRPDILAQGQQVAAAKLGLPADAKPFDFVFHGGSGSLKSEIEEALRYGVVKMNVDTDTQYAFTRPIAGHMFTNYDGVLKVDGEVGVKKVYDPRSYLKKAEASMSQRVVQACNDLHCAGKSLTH
# 3CLpro inhibitor = SARS-CoV 3CLpro protease inhibition; recombinant SARS-CoV 3CLpro, quenched FRET peptide cleavage; inhibition, % at 6 µM; P0C6X7; AID 1706; hit rate 0.14% among 290,000; in the data active = inhibition above about 12%
# CCHFV vOTU inh = CCHFV vOTU protease inhibition. Pep-AMC fluorescence. inhibition, % at 11.5 µM. hit rate 0.55% among 370,000. AID 651958; also: 0% = vehicle wells with enzyme and 100% = no enzyme wells
# Mtb FBA inh conf = Mtb FBA inhibition, confirmed; shares compounds with FBA Mtb inh; purified M. tuberculosis FBA, fluorescence read-out; inhibition, % at 1 µM; hit rate 78% among 5,600; in the data active = inhibition above about 27%;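 also: 0% = vehicle wells and 100% = reference inhibitor wells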
# GDH-TPI counter-2 = inhibits GDH-TPI coupling enzymes, flagging Mtb FBA hits; inhibition, % at 1 µM; AID 652141; shares compounds with FBA Mtb inh; GDH-TPI coupled enzyme counterscreen, fluorescence; hit rate 81% among 5,600; in the data active = inhibition above about 10%
# Numbers without * were called inactive; nt = no result shown; + = active, no number. Hits are enriched below; roughly 4.7% of the tested compounds scored in any of these assays. Rule as the data show it, unless noted: active = inhibition above about 30%; inactive = the rest.
SMILES,GDH-TPI counter-1,VHR inh abs,RecA splice inh,FBA Mtb inh,3CLpro inhibitor,CCHFV vOTU inh,Mtb FBA inh conf,GDH-TPI counter-2
CCC(=O)Nc1cccc(-c2cc3ccccc3oc2=O)c1,23,31,-1,1,3,-1,nt,nt
CCCc1cc(=O)oc2cc(C)cc(OCC(=O)NCCCn3ccnc3)c12,8,7,-1,57*,-1,-16,88*,65*
O=C1CSC(c2cccc([N+](=O)[O-])c2)N1c1ccccc1F (stereo unspecified),7,7,0,-1,-3,0,nt,nt
COc1ccc2cc(OC)c(C(=O)N3CCOCC3)cc2c1,-8,14,-7,36*,1,-28,-2,-4
COc1ccc2oc(=O)c(C(=O)NCC3CCCO3)cc2c1 (stereo unspecified),15,21,-97,64*,1,-67,79*,59*
CCC(=O)Nc1nnc(-c2ccncc2)s1,-3,12,nt,43*,1,-7,100*,89*
O=C(Nc1ccc(-c2cn3ccccc3n2)cc1)c1cccs1,14,24,-12,0,-4,0,nt,nt
Cc1oc(C(=O)O)cc1COc1cccc2cccnc12,6,24,-2,2,-1,-2,nt,nt
COc1ccc(-c2cn3cccc(C)c3n2)cc1F,-2,-7,1,31*,-7,-6,-4,-7
O=C1c2cccc3cccc(c23)C(=O)N1CC1CCN(S(=O)(=O)c2ccccc2)CC1,-5,nt,nt,54*,nt,-12,47*,29*
O=[N+]([O-])c1ccc(N=Nc2ccc(O)cc2O)cc1,-1,26,6,0,-3,-3,nt,nt
COc1ccc(CCNc2nc(=O)[nH]nc2C)cc1OC,2,21,nt,0,1,11,nt,nt
Cc1nc2c(-c3ccc(F)cc3)c(C)[nH]n2c(=O)c1Cl,24,-4,43*,42*,-5,-1,27,21*
Cc1ccccc1CCN1CCCC(CN(C)C(=O)c2ccc3ncccc3c2)C1 (stereo unspecified),-7,16,0,1,-4,-7,nt,nt
CCOC(=O)c1c(-c2ccccc2)cn2c(C)cc(C)nc12,6,26,-24,30*,1,-34,90*,56*
CSc1ncccc1C(=O)Nc1nccs1,-4,-11,1,-7,3,-2,nt,nt
CCn1c2ccccc2c2cc(NC(=O)COC(=O)c3cc(F)ccc3C)ccc21,nt,nt,nt,nt,nt,-1,nt,nt
Nc1cc(N)cc(-c2nc3ccccc3[nH]2)c1,18,-4,nt,6,-3,10,nt,nt
COc1ccccc1[C@H]1C(c2ccc(F)cc2)=NN(c2ccccc2)[C@@H]1CO,16,nt,nt,44*,nt,-20,+,+
Cc1cccc2cc(C#N)c(NCCNC(=O)COc3ccccc3)nc12,2,-10,-17,40*,4,7,102*,89*
Cc1nc2ccc(NC(=O)N3CCOCC3)cc2nc1C,9,27,-3,43*,-12,-75,+,147*
O=C1c2ccccc2NC(c2cccc(O)c2)N1Cc1ccco1 (stereo unspecified),1,5,-3,60*,-1,-87,107*,70*
CCc1nc(N2CCN(C(=O)c3ccco3)CC2)c(C#N)c2c1COC(C)(C)C2,5,0,2,40*,6,0,57*,39*
Cc1oc2c(c(C)cc3oc(=O)c(CC(=O)NCCC(=O)O)c(C)c32)c1C,23,2,-8,31*,-1,-23,159*,99*
O=c1oc2ccc(Cl)cc2cc1-c1ccccc1,-3,-3,-1,1,-3,1,nt,nt
SMILES,GDH-TPI counter-1,VHR inh abs,RecA splice inh,FBA Mtb inh,3CLpro inhibitor,CCHFV vOTU inh,Mtb FBA inh conf,GDH-TPI counter-2
CC(=O)Oc1ccc2c(=O)c(-c3ccccc3)c(C)oc2c1,3,9,8,43*,7,-51,49*,43*
CC(C)NC(=O)C1CCN(c2cncnc2)CC1,nt,nt,nt,nt,nt,13,nt,nt
COC(=O)[C@@]12C[C@@H](CC(=O)N3CCC(c4ccccc4)CC3)C(=O)N(Cc3ccc4c(c3)OCO4)C1=CCC(C)(C)C2,nt,nt,nt,nt,nt,5,nt,nt
COc1ccc(C(=O)NCCNc2nc3ccc(C)cc3cc2C#N)cc1OC,-1,22,-31,35*,-1,-43,+,158*
CC(C)(C)OC(=O)NCCCCCNC(=O)c1ncn2c1c(=O)[nH]c1ccccc12,-3,nt,nt,87*,nt,-24,42*,34*
CCCCOCC1CN(CCCC)S(=O)(=O)c2c(Oc3ccc(OC)cc3)cccc2O1 (stereo unspecified),nt,nt,nt,nt,nt,28,nt,nt
COc1ccccc1CNS(=O)(=O)c1c(C)nc2scc(C)n2c1=O,10,2,-2,19,-1,-20,nt,nt
Cc1cc2c(=O)cc(-c3ccccc3)oc2c(C(=O)O)c1C,nt,nt,nt,39*,nt,-2,56*,48*
Cc1ccc(S(=O)(=O)NN2C(=O)c3ccccc3NC2(C)C)cc1,4,10,-6,36*,0,-91,+,+
CC[n+]1c(/C=C(\C)SC)sc2ccccc21,13,-6,11,2,0,-8,nt,nt
COc1ccc([C@H]2C[C@@H](n3cc(COC(=O)c4ccccc4)nn3)[C@H](O)CN2Cc2cccs2)cc1,28,nt,nt,5,nt,16,nt,nt
CCOc1ccccc1NC1=NC2CS(=O)(=O)CC2S1 (stereo unspecified),1,-4,-2,2,-4,11,nt,nt
Cc1cccc(CNC(=O)c2ccccc2N)c1,-10,-4,-5,58*,-2,-31,137*,102*
CCOc1cc(S(=O)(=O)N(CC)CC)c(OCC)cc1-n1cnnn1,10,26,-1,28*,0,-12,193*,137*
CN(C)C(=O)c1cn(-c2ccccc2)nc1-c1cc2ccccc2o1,4,-6,-1,18,4,4,nt,nt
COCCCN1C(=O)C(CC(=O)NCc2ccco2)CC(C(=O)N(C(C)C)C(C)C)=C1C (stereo unspecified),nt,nt,nt,0,nt,-5,nt,nt
O=[N+]([O-])c1cccc(CON=Cc2ccccc2O)c1,7,nt,nt,-1,nt,9,nt,nt
CCN(Cc1ccncc1)Cc1cn[nH]c1-c1ccc(OC)cc1F,3,8,2,-1,-2,-5,nt,nt
CN1CC=C2C(C#N)=C(N)C(C#N)(C#N)[C@H](c3cccs3)[C@H]2C1,13,9,-23,9,0,nt,nt,nt
O=C(/C=C/[C@H]1O[C@@H](n2cnc3c(NC(=O)c4ccccc4)ncnc32)[C@H](O)[C@@H]1O)N[C@@H](CO)Cc1c[nH]c2ccccc12,nt,nt,nt,0,nt,-8,nt,nt
CCn1ncc(-c2ccnc3cc(C(=O)O)nn23)c1C,9,18,5,68*,2,-69,137*,131*
